DRD3 agonist – agonists of human D3 dopamine receptor. D3R DiscoveRx beta-arrestin cells, luminescence, 90 min. max activation, %. actives 0.58% (n = 410,000). AID 652048; in the data active = max activation above about 30%
Target sequence (P35462 whole entry, looked up): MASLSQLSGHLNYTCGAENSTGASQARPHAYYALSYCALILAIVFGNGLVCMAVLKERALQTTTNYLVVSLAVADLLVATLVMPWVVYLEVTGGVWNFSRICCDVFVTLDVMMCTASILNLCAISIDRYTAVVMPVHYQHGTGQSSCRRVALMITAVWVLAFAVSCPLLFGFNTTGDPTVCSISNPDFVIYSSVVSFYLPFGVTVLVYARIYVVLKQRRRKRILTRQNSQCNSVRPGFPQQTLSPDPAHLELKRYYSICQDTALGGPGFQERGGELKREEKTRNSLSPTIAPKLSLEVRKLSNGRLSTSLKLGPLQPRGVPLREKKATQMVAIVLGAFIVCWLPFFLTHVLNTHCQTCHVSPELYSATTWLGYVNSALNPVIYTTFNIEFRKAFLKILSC
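Agonist-mode cell screen: cells plated at 1500/well and incubated overnight at 37 °C, then exposed to library compounds for 90 min at 37 °C. Detection reagent was added for 30–60 min at room temperature, and luminescence was read.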
D3 antag – blocks the human D3 dopamine receptor; D3R cells, DiscoveRx beta-arrestin luminescence, antagonist mode; active compounds read low; actives 2.5% (n = 360,000); P35462; max response, negative = inhibition, %; in the data active = max response below about -50%; inconclusive = no clear call, values can overlap the other calls
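Cells plated overnight at 1500 cells/well, then exposed to library compounds with dopamine controls for 90 minutes at 37 degrees C. DiscoveRx reagent added for 30–60 minutes at room temperature; luminescence read, quantitative HTS format.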
D1 antagonist – antagonists of human D1 dopamine receptor. P21728. actives 3.2% (n = 360,000). activity change, negative = inhibition, % at 10 µM. HEK293 TREx D1 cells, calcium flux, dopamine EC80; active compounds read low. AID 504652; in the data active = activity change below about -30%
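Cells carrying a force-coupled, tetracycline-inducible human D1 receptor report calcium flux. Each well gets a 10 s baseline, compound with 180 s monitoring, then an EC80 dopamine stimulus with a second 180 s kinetic read.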
D1 ag – agonists of human D1 dopamine receptor | P21728 | HEK293 T-REx D1 cells, calcium flux, agonist mode | activation, % at 2 µM | actives 1% (n = 360,000) | AID 504660; in the data active = activation above about 30%
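Agonism was scored from calcium flux recorded over 180 s (1 read/s) after pintool compound addition, following a 10-cycle baseline. Cells were inducible force-coupled HEK293 TREx D1, plated overnight at 30 C and loaded with no-wash calcium dye.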
D1 PAM – enhances dopamine response at the human D1 receptor; P21728; HEK293 TREx D1 cells, calcium flux, dopamine EC20 potentiation; potentiation, % at 10 µM; actives 0.036% (n = 360,000); AID 504651; in the data active = potentiation above about 30%
A number is an active result; n = inactive; u = inconclusive; x = not tested or not shown. Rows were chosen to be rich in hits. Some 6% of all compounds tested hit in one or more screens of this group.

SMILES	DRD3 agonist	D3 antag	D1 antagonist	D1 ag	D1 PAM
Cc1cc(NC(=O)c2cccc(C(=O)Nc3cc(C)on3)n2)no1	n	n	n	n	n
NC(=O)c1c(NC(=O)C2COc3ccccc3O2)sc2c1CCN(Cc1ccccc1)C2 (stereo not drawn)	n	n	n	105	n
COc1cc(OC)c2c(-c3ccccc3)cc(=O)oc2c1C(CCN1CCCCC1)c1ccc(N(C)C)cc1 (stereo not drawn)	n	n	n	n	n
CC1=NN(Cc2ccccc2)C(=O)C1	n	n	-36	n	n
CC(C)(C)C1CCC(CN2CCC(CN3C(=O)C(=O)NC[C@@H]3Cc3ccccc3)CC2)CC1 (stereo partly drawn)	n	n	x	x	x
CCCCn1nnnc1C(c1ccccc1)N1CCN(C)CC1 (stereo not drawn)	n	n	x	x	x
COc1ccc(OC)c(NC(=O)c2ccc(CN3CCc4ccccc4C3)cc2)c1	n	-109	n	n	n
Cc1cc2c(s1)c1cnn(Cc3ccc(C(C)C)cc3)c(=O)c1n2C	x	x	n	n	n
Cc1cccc(OCc2cc(=O)n3c(-c4ccccc4)csc3n2)c1C	n	x	n	n	n
c1cc(CN2CCN(C3CCCCCC3)CC2)ccn1	n	n	n	n	n
O=C(NCCN1CCC(Cc2ccccc2)CC1)C1CCCN(S(=O)(=O)c2cnc[nH]2)C1 (stereo not drawn)	n	-77	n	n	x
COc1ccc(N2C(=O)CC(Nc3cccc([N+](=O)[O-])c3)C2=O)cc1 (stereo not drawn)	n	n	-33	n	n
N#Cc1ccc(C2CC(OCCF)=CC(=O)O2)cc1 (stereo not drawn)	n	n	x	x	x
CCOc1ccc(N2CC(c3nc4ccccc4n3Cc3cccc(Cl)c3)CC2=O)cc1 (stereo not drawn)	n	x	-34	n	n
COc1ccccc1NC(=O)CSc1nnc(NC(=O)Nc2ccc(C)cc2)s1	n	x	x	n	n
Cc1ccc(NC(=S)NCCc2ccccc2)c(C)c1	n	n	n	n	n
O=C(NCCS(=O)(=O)N1CCN(c2ccccc2F)CC1)c1ccc(F)c(F)c1	n	n	-33	n	n
COC(=O)c1[nH]c2ccccc2c1NC(=O)Oc1ccccc1	n	-52	n	n	n
C=CCOc1ccc(CN(C)C(=O)CNC(=O)c2ccc(-c3ccccc3)cc2)cc1	n	n	n	35	n
COc1ccc(CCNC(=O)c2cccc(-n3cnnn3)c2)cc1	n	n	x	x	x
Cc1ccccc1C(=O)N/N=C/c1cccc2ccccc12	n	n	-89	n	n
CC1(C(=O)Nc2cccc(Oc3ccccc3)c2)Cc2c(-c3ccc4c(c3)OCO4)ccnc2O1 (stereo not drawn)	n	n	x	x	x
CCSc1nc2c([nH]c3ccccc32)c(=O)n1CC	n	x	n	n	n
CCOc1ccc(C(=O)Cn2c(=O)n3nc(CCn4nc(C)cc4C)nc3c3cc(OC)c(OC)cc32)cc1	n	x	n	n	n
O=C1C2CCCN2C(=O)N1CCCCN1CCN(c2cccc(Cl)c2)CC1 (stereo not drawn)	n	-57.8	n	n	n
SMILES	DRD3 agonist	D3 antag	D1 antagonist	D1 ag	D1 PAM
COc1ccccc1S(=O)(=O)Cc1ccc(C(=O)NC2CCCCCC2)o1	n	n	n	n	n
COC(=O)Cc1ccc(OC2(C)CCN(Cc3ccccc3OC(F)F)C2)cc1 (stereo not drawn)	n	-59	x	x	x
O=S(=O)(c1ccc(Br)cc1Cl)N1CCN(CCO)CC1	n	n	n	n	n
Cc1cc[n+](C2=C([O-])c3ccccc3C(=O)/C2=N\S(=O)(=O)c2cccs2)cc1C	n	n	n	n	n
CN1CCN(/N=C/c2ccc(N(c3ccccc3)c3ccccc3)cc2)CC1	n	u	n	n	n
Cc1cccc(C(=O)n2nc(-c3ccco3)nc2NCc2ccccc2)c1	n	x	n	n	n
Cc1nnsc1NC(=O)OCc1ccc(C(C)(C)C)cc1	n	n	-32	n	n
COC(=O)[C@@]1(Cc2ccc(F)cc2)[C@H]2c3cc(C(=O)N(C)C)n(CCF)c3C[C@H]2CN1C(=O)c1ccccc1	n	n	x	x	x
CCCN(CCO)Cc1ccc(Cl)c(Cl)c1	n	-58.7	n	n	n
CCCCOc1ccc(C(=O)NCCOc2cccc(OC)c2)cc1	n	n	n	n	n
COc1cccc(NC(=S)NC(=O)Cc2ccc(Cl)cc2)c1	n	n	n	68	n
COc1cccc(CN2CCN(C3CCN(c4ccccc4F)CC3)CC2CCO)c1 (stereo not drawn)	n	-110.4	n	n	n
Cc1cc(=O)[nH]c(SCc2nc3ccccc3s2)n1	n	n	n	n	n
CCCn1c(N)c(C(=O)CSc2nnc(-c3ccoc3C)n2C)c(=O)n(C)c1=O	n	n	n	n	n
COc1ccc(/C=N/NC(=O)CNS(=O)(=O)c2ccccc2)cc1	n	n	-38.4	n	n
Cc1ccc(Cl)cc1NS(=O)(=O)c1ccc2c(c1)NC(=O)CCS2	n	x	n	n	n
Nc1nc(-c2ccccn2)nc(N)c1Cc1ccc(Cl)cc1Cl	n	n	n	34	51
CCc1nnc(NC(=O)c2nc(SCc3ccc(F)cc3)ncc2Cl)s1	n	x	n	n	n
COc1ccc(C(CNC(=O)C(CC(C)C)NS(=O)(=O)c2ccc(C)cc2)N2CCOCC2)cc1 (stereo not drawn)	n	u	n	n	n
COc1ccc(N2CCN(C(=O)c3cc4c(=O)n(Cc5cccnc5)ccc4nc3C)CC2)cc1	n	x	n	n	n
COC(=O)c1ccc(CN2CCC(CO)(Cc3cccc(OC)c3)CC2)cc1	n	-80	n	n	n
Cc1ccc(NC(=O)/C=C\C(=O)N(c2ccc(C(C)C)cc2)C(C(=O)NCc2ccco2)c2ccc(F)cc2)cc1 (stereo not drawn)	n	x	n	n	n
O=C1OC(Cc2ccccc2)(c2ccccc2)c2ccccc21 (stereo not drawn)	n	n	x	x	x
COc1cc(C2C(C(=O)c3cccs3)=C(O)C(=O)N2c2cc(C)on2)ccc1O (stereo not drawn)	n	n	n	n	n
COCCNC(=O)c1ccc(N2CC3CC(C2)c2cccc(=O)n2C3)c(NC(=O)c2ccc(C(C)(C)C)cc2)c1 (stereo not drawn)	n	n	x	x	x
CCOC(=O)N1CCN(CC(=O)Nc2c(C(=O)OC)[nH]c3ccccc23)CC1	n	n	n	n	n
Cc1ccccc1OCC(=O)Nc1ccc2[nH]c(=O)sc2c1	n	x	-49	n	n
Cc1cnc(NC(=O)c2ccc3c(c2)C(=O)N(Cc2cccnc2)C3=O)s1	n	n	-32.9	n	n
CCn1cc(C(=O)N[C@H](C(=O)NCCO)C(C)C)c(=O)c2cc3c(cc21)OCO3	51	n	n	n	n
CCOc1ccc(N2C(=O)/C(=C/c3cccs3)N(C)C2=S)cc1	n	n	-37	n	n
